# In PubChem BioAssay (EPA / NIEHS):
# Several values for one entry are separate records, joined by “and”; a condition that tells them apart may be missing. Equal values may be shown once. The source holds several records for some structures; these can differ, active in one and inactive in another. Activity calls are given as the source filed them. The calls were made as follows: active = hit-call score of the fitted dose curve at least 0.9, where 1 is the maximum; inactive = score below 0.9.
# Read-out: succinate dehydrogenase complex iron sulfur subunit B (SDHB), SDHB (gene 6390)
# Assay: LTEA_HepaRG_SDHB: Life Technologies and Expression Analysis (LTEA) Assay for succinate dehydrogenase complex iron sulfur subunit B (SDHB) using HepaRG (AID 2283528)
# Conditions: mRNA level, 48 h; actives raise or lower the signal
# Protocol: LTEA_HepaRG is a cell based, multiplexed-readout assay that uses HepaRG, a human liver cell line, with measurements taken at 48 hours after chemical dosing on a 96-well plate.LTEA_HepaRG_SDHB is one of 102 assay component(s) measured in the LTEA HepaRG cell culture assay. It is a marker of Cell proliferation, survival, death.Data from the assay component LTEA_HepaRG_SDHB was analyzed into 1 endpoint. This assay endpoint, LTEA_HepaRG_SDHB, was analyzed with bidirectional fitting relative to DMSO as the negative control and baseline of activity. Using a type of inducible reporter, measures of mRNA induction for gain or loss-of-signal activity can be used to understand regulation of transcription factor activity. To generalize the intended target to other relatable targets, this assay endpoint is annotated to the oxidoreductase intended target family, where the subfamily is ubiquinone.
# A total of 1060 chemcials from the ToxCast library were tested in eight-point concentration-response experiments. Cell culture and cytotoxicity assays were conducted at Thermo Fisher Scientific's Custom Services facility (Madison, WI). A single lot of human HepaRG cells (Thermo Fisher Scientific, Frederick, MD) was used for the cell culture experiments. 96-well format collagen type I coated plates of human HepaRG cells were prepared using established methods. Briefly, cryopreserved HepaRG cells were thawed, plated at a density of approximately 100,000 cells/well in HepaRG Thaw, Plate, and General Purpose media (HPRG770, Thermo Fisher Scientific), and incubated for 48 hours. 0.5% DMSO was selected as vehicle control to balance the requisite need of DMSO in HepaRG cultures to maintain differentiation (for example, baseline metabolism, proportions of hepatocytes vs. cholangiocytes), while enabling further hepatic receptor pathway activation (for example, PXR and CAR) in response to chemical exposure. 48 hours after plating, the culture medium was replaced with HepaRG Serum-Free Incudtion Media. Cells were exposed to each test chemical in duplicate and maintained in CO2 incubators for another 48 hours. Chemical plates were thawed to room temperature and 200x concentrations of treatment groups were prepared. 8-point conentration-reponse curves were made with the highest exposure at 100 uM, followed by half-log dilutions, all in 0.5% DMSO. Each test plate contained variouse controls, induction positive controls (1mM phenobarbital), cytotoxicity positive controls ([…] aflatoxin B1), vehicle controls (0.5% DMSO), and total lysis controls (0.5% DMSO). Cell morphology images were taken using an Essen IncuCyte FLR automated microscope, with six 96-well plates imaged in about 24 minutes. Images were captured and exported and JPEG files. Spent culture media was transfered to black-well plates for the LDH assay, and remaining media was sorted at -80 C for later use. Cells were treated with RLT buffer and frozen until shipped for gene expression analysis. Total RNA was isolated from the cell suspension in 75 uL of Buffer RLT (Qiagen, Germantown, MD 20874) by Quintiles/Expression Analysis (Durham, NC) using a custom isolation procedure. Total RNA from each plate well was transferred to a preamplification plate. Fluidigm's 96.96 Dynamic ArrayTM (Fluidigm, Amsterdam, the Netherlands) technology was used for gene expression analyses by quantitative reverse transcription polymerase chain reaction (qRT-PCR, performed by Quintiles/Expression Analysis, Durham, NC)89. Standard TaqManTM Assays (Applied Biosystems/ThermoFisher Scientific, Foster City, CA) were used to assess the expression of 93 genes selected based on their selectivity and sensitivity to important hepatic receptors known to be modulated by environmental chemicals; importance in human hepatocyte functionality; and hepatotoxicity. […]
SMILES,outcome,AC50
CC(=O)S[C@@H]1CC2=CC(=O)CC[C@]2(C)[C@H]2CC[C@@]3(C)[C@@H](CC[C@@]34CCC(=O)O4)[C@H]12,inactive,–
CSC(=O)c1cccc2nnsc12,inactive,–
CCCCOCCOCCOCc1cc2c(cc1CCC)OCO2,inactive,–
COCCO,inactive,–
CC(C)(c1ccc(O)cc1)c1ccc(O)cc1,inactive,0.005 µM (active)
C[C@]12CC[C@@H]3c4ccc(O)cc4C[C@@H](CCCCCCCCCS(=O)CCCC(F)(F)C(F)(F)F)[C@H]3[C@@H]1CC[C@@H]2O (stereo not given in full),–,11.6 µM (active)
CCOC(=O)C(C)Oc1ccc(Oc2nc3ccc(Cl)cc3o2)cc1 (stereo not given),inactive,–
CCCOC(=O)c1ccc(C(=O)OCCC)nc1,inactive,–
CCCCOC(=O)[C@@H](C)Oc1ccc(Oc2ccc(C(F)(F)F)cn2)cc1,inactive,–
O=C(c1ccccc1)C1CCCCC1,inactive,–
CN(C)C(=O)Nc1ccc(Cl)c(Cl)c1,inactive,–
CCOC(=O)COc1cc(-n2ncc(C(F)(F)F)c(C)c2=O)c(F)cc1Cl,inactive,–
c1ccc2[nH]c(-c3cscn3)nc2c1,inactive,–
CCSC(=O)N(CC(C)C)CC(C)C,inactive,–
COC(=O)c1ccc(I)cc1S(=O)(=O)NC(=O)Nc1nc(C)nc(OC)n1,inactive,–
COC(=O)CSc1cc(N=c2sc(=O)n3n2CCCC3)c(F)cc1Cl,inactive,–
S=C([S-])NCCNC(=S)[S-].[Mn+2],–,1.77 µM (active)
CC(C)CCCCCCc1ccc(O)cc1,inactive,–
Oc1ccc(C(c2ccc(O)cc2)C(Cl)(Cl)Cl)cc1,–,80.6 µM (active)
Cc1nn(C)c(Oc2ccccc2)c1C=NOCc1ccc(C(=O)OC(C)(C)C)cc1,inactive,–

SMILES,outcome,AC50
S=C(S)NCCNC(=S)S.[Mn+2].[S-]C([S-])=NCCN=C([S-])[S-].[Zn+2],–,601 nM (active) and 552 nM (active) and 792 nM (active)
CCCCOC(=O)C(C)Oc1ccc(Oc2ccc(C(F)(F)F)cn2)cc1 (stereo not given),inactive,–
C#C[C@]1(O)CC[C@H]2[C@@H]3CCC4=CC(=O)CC[C@@H]4[C@H]3CC[C@@]21CC,inactive,–
CCCOC(=O)NCCCN(C)C,inactive,–
CCN(CC)C(=O)c1cccc(C)c1,inactive,–
N[C@@H](Cc1cc(I)c(Oc2ccc(O)c(I)c2)c(I)c1)C(=O)O,inactive,–
CC(=O)[C@H]1CC[C@H]2[C@@H]3CCC4=CC(=O)CC[C@]4(C)[C@H]3CC[C@]12C,–,88.6 µM (active)
CCCCC(CC)CN1C(=O)C2C3C=CC(C3)C2C1=O (stereo not given),inactive,–
CC(C)(C)[C@@H](O)[C@@H](Cc1ccc(Cl)cc1)n1cncn1,inactive,–
O=C(c1ccc(O)cc1O)c1ccc(O)cc1O,inactive,–
C#CCOC(=O)[C@@H](C)Oc1ccc(Oc2ncc(Cl)cc2F)cc1,inactive,–
OB(O)O,inactive,–
CCOC(=O)c1ccc(O)cc1,inactive,–
CCCCCOC(=O)COc1cc(N2C(=O)C3=C(CCCC3)C2=O)c(F)cc1Cl,inactive,–
C[C@]12C[C@H](O)[C@H]3[C@@H](CCC4=CC(=O)CC[C@@]43C)[C@@H]1CC[C@@H]2C(=O)CO,inactive,–
CCCCCCC(C)OC(=O)COc1nc(F)c(Cl)c(N)c1Cl (stereo not given),inactive,–
N#CSCSc1nc2ccccc2s1,inactive,–
c1ccc(Nc2ccccc2)cc1,inactive,–
CCCN(CCC)C(=O)SCC,inactive,–
